Laboratory results as given in the supplement of paper PMC12350171.
Where a name gives a salt, the structure may show the parent alone. A number with no mark means an inactive call.

Experiments:
Conditions in all cases: 20 µM
[1] = test system: Salmonella enterica typhimurium; assay: growth AUC normalised to DMSO control (fraction of control); higher = less growth inhibition, active = hit call of the paper
Method in brief: (§1)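 Hemin and NAD were added to the medium for Haemophilus parainfluenzae. All pathogens, after two anaerobic passages, were inoculated at a starting OD578 of 0.01 into pre-reduced mGAM plates with 20 μM compound and 1% DMSO under breathable seals, and OD578 was read hourly for 24 h in three biological replicates. AUC of each growth curve was obtained with the trapezoidal rule up to the exponential-to-stationary transition and normalised to DMSO controls from the same plate.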

Shigella flexneri = assay: as above
Method in brief: as §1

Vibrio cholerae = assay: as above
Method in brief: as §1

[2] = test system: Yersinia pseudotuberculosis; assay: as above
Method in brief: as §1

P. vulgatus RND KO = assay: growth AUC normalised to DMSO control (median) (fraction of control); higher = less growth inhibition, active = hit call of the paper
Method in brief: (§2)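 Anaerobic growth was tracked hourly at OD578 for 24 h in 96-well plates of mGAM seeded at OD578 0.01 with each approved-drug library compound at 20 μM and 1% DMSO. Strains had first been passaged twice overnight without oxygen. Three biological replicates were run. The reported median is the area under the curve, calculated by the trapezoidal rule on curves truncated at entry into stationary phase and normalised to vehicle wells on the same plate.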

P. vulgatus WT = assay: as above
Method in brief: as §2

[3] = test system: S. enterica typhimurium WT; assay: as above
Method in brief: as §2

[4] = test system: S. enterica typhimurium tolC KO; assay: as above
Method in brief: as §2
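For growth AUC normalised to DMSO control (median) in this document: active when median AUC fell below 0.1.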

| SMILES | growth AUC normalised to DMSO control [1] | growth AUC normalised to DMSO control (Shigella flexneri) | growth AUC normalised to DMSO control (Vibrio cholerae) | growth AUC normalised to DMSO control [2] | growth AUC normalised to DMSO control (P. vulgatus RND KO) | growth AUC normalised to DMSO control (P. vulgatus WT) | growth AUC normalised to DMSO control [3] | growth AUC normalised to DMSO control [4] |
| --- | --- | --- | --- | --- | --- | --- | --- | --- |
| CCN1CCCC1CNC(=O)c1cc(S(=O)(=O)CC)c(N)cc1OC (configuration not stated) [Amisulpride] | 0.998 | 1 | 1.01 | 0.99 | 1.02 | 1.01 | 1.01 | 0.995 |
| Cc1cc(NS(=O)(=O)c2ccc(N)cc2)no1 [Sulfamethoxazole] | 0.983 | 0.984 | 0.993 | 0.991 | 0.951 | 0.979 | 0.967 | 0.959 |
| CN(C)CCCC1(c2ccc(F)cc2)OCc2cc(C#N)ccc21 (configuration not stated) [Citalopram hydrobromide] | 0.998 | 0.994 | 1 | 1.01 | 1.02 | 0.982 | 1 | 0.991 |
| O=C(NC(Cc1cc(=O)[nH]c2ccccc12)C(=O)O)c1ccc(Cl)cc1 (configuration not stated) [Rebamipide] | 1 | 1.03 | 1.03 | 0.997 | 1.06 | 1.09 | 0.99 | 0.998 |
| CS(=O)(=O)c1ccc([C@@H](O)[C@@H](CO)NC(=O)C(Cl)Cl)cc1 [Thiamphenicol] | 0.408 (active) | 0.0249 (active) | 0.037 (active) | 0.866 (active) | 0.0183 (active) | 0.0102 (active) | 0.509 | 0.281 |
| CC(=O)N(CC(C)C(=O)O)c1c(I)cc(I)c(N)c1I (configuration not stated) [Iocetamic acid] | 0.985 | 0.948 | 0.939 | 0.99 | 0.984 | 0.974 | 0.989 | 0.988 |
| CCC(NC(C)C)C(O)c1ccc(O)c(O)c1 (configuration not stated) [Isoetharine mesylate salt] | 0.999 | 1 | 0.995 | 1 | 0.994 | 1.01 | 0.999 | 0.994 |
| CC1(C)S[C@@H]2[C@H](NC(=O)[C@H](N)c3ccc(O)cc3)C(=O)N2[C@H]1C(=O)O [Amoxicillin] | 0.00744 (active) | 0.0257 (active) | 0.68 (active) | 0.0346 (active) | 0.0144 (active) | 0.0118 (active) | 0.00737 (active) | 0.00653 (active) |
| Cc1c(NC(C)C)c(=O)n(-c2ccccc2)n1C [Isopyrin hydrochloride] | 1.02 | 1.01 | 1.02 | 0.982 | 1.02 | 1.06 | 1 | 1.01 |
| C1CCC(C(CC2CCCCN2)C2CCCCC2)CC1 (configuration not stated) [Perhexiline maleate] | 0.983 | 0.977 | 0.931 | 1.01 | 0.915 | 0.954 | 0.994 | 0.945 |
| CC(C)NCC(O)c1cc(O)cc(O)c1 (configuration not stated) [Metaproterenol sulfate] | 0.995 | 0.967 | 0.998 | 0.988 | 0.986 | 1 | 1.01 | 0.997 |
| Cc1ccc(Cl)c(Nc2ccccc2C(=O)O)c1Cl [Meclofenamic acid sodium salt monohydrate] | 1 | 0.954 | 0.891 | 0.981 | 0.859 | 0.903 | 1.01 | 1.01 |
| Nc1nc2n[nH]nc2c(=O)[nH]1 [Azaguanine-8] | 1.01 | 1.05 | 1.01 | 0.996 | 1.01 | 0.999 | 0.987 | 1.01 |
| CC[C@H]1OC(=O)[C@H](C)[C@@H](O[C@H]2C[C@@](C)(OC)[C@@H](O)[C@H](C)O2)[C@H](C)[C@@H](O[C@@H]2O[C@H](C)C[C@H](N(C)C)[C@H]2O)[C@](C)(O)C[C@@H](C)CN(C)[C@H](C)[C@@H](O)[C@]1(C)O [Azithromycin] | 0.0316 (active) | 0.0334 (active) | 0.0396 (active) | 0.0337 (active) | 0.0189 (active) | 0.0116 (active) | 0.0218 (active) | 0.00733 (active) |
| CC(C)(C)NC[C@H](O)c1ccc(O)c(CO)c1 [Levalbuterol hydrochloride] | 0.95 | 1.01 | 1.01 | 0.992 | 0.962 | 0.992 | 1.01 | 0.997 |
| CC(=O)OCC(=O)[C@@]12N=C(C)O[C@@H]1C[C@H]1[C@@H]3CCC4=CC(=O)C=C[C@]4(C)[C@H]3[C@@H](O)C[C@@]12C [Deflazacort] | 0.977 | 0.992 | 1 | 0.999 | 0.999 | 1.01 | 0.994 | 0.987 |
| COC(=O)Nc1nc2ccc(SC(C)C)cc2[nH]1 [Methiazole] | 1.01 | 1 | 0.999 | 1.01 | 0.992 | 1.04 | 0.997 | 0.994 |
| COc1ccc(C2CNC(=O)C2)cc1OC1CCCC1 (configuration not stated) [Rolipram] | 0.976 | 0.948 | 0.945 | 0.984 | 1.01 | 1.02 | 1.01 | 0.98 |
| CC(=O)NC[C@H]1CN(c2ccc(N3CCOCC3)c(F)c2)C(=O)O1 [Linezolid] | 0.885 (active) | 0.806 (active) | 0.0187 (active) | 0.916 | 0.00951 (active) | 0.011 (active) | 0.918 | 0.223 |
| Clc1ccc(CSC(Cn2ccnc2)c2ccc(Cl)cc2Cl)cc1 (configuration not stated) [Sulconazole nitrate] | 1.04 | 1.06 | 1.05 | 1.02 | 1.06 | 1.08 | 0.997 | 0.911 |
| CN(C(=O)CN(CCO)CC(=O)N(C)C(C)(C)Cc1ccccc1)C(C)(C)Cc1ccccc1 [Oxethazaine] | 0.974 | 1.01 | 0.99 | 0.995 | 0.688 | 0.646 | 1.01 | 0.966 |
| Cn1nnc2c(C(N)=O)ncn2c1=O [Temozolomide] | 0.981 | 0.963 | 0.992 | 0.996 | 0.989 | 0.988 | 0.967 | 1.01 |
| CCCCC1C(=O)N(c2ccccc2)N(c2ccc(O)cc2)C1=O (configuration not stated) [Oxyphenbutazone] | 0.996 | 1.04 | 1.03 | 1 | 1.03 | 1.06 | 1.01 | 1.01 |
| CC(=O)Oc1cc(C(F)(F)F)ccc1C(=O)O [Triflusal] | 0.964 | 0.949 | 0.959 | 0.954 | 0.979 | 1 | 0.995 | 0.955 |
| Clc1cc(Cl)c(OCC#CI)cc1Cl [Haloprogin] | 1.02 | 1.02 | 1.05 | 0.973 | 1.01 | 1.08 | 1.04 | 0.993 |
| CC(C)c1c(C(=O)Nc2ccccc2)c(-c2ccccc2)c(-c2ccc(F)cc2)n1CC[C@@H](O)C[C@@H](O)CC(=O)O [Atorvastatin] | 1.01 | 1.04 | 1.04 | 1.01 | 1.01 | 1 | 0.993 | 0.994 |
| CC[N+](CC)(CC)CCC(O)(c1ccccc1)C1CCCCC1 (configuration not stated) [Tridihexethyl chloride] | 1 | 1.03 | 1.05 | 1 | 1.06 | 1.07 | 1.02 | 0.686 |
| C[C@]12C=CC(=O)C=C1CC[C@@H]1[C@@H]2[C@@H](O)C[C@@]2(C)[C@H]1CC[C@]2(O)C(=O)CO [Prednisolone] | 0.982 | 0.96 | 0.971 | 0.994 | 0.976 | 0.995 | 0.995 | 0.998 |
| CCOC(=O)[C@H](CCc1ccccc1)N[C@H]1CCc2ccccc2N(CC(=O)O)C1=O [Benazepril hydrochloride] | 0.981 | 0.996 | 1.01 | 0.975 | 1 | 1 | 1 | 1 |
